For 1 sequence, binding signal results are on record in publication PMC7862700, “An all-to-all approach to the identification of sequence-specific readers for epigenetic DNA modifications on cytosine”.

Test in all cases: DAPPL (digital affinity profiling via proximity ligation, sequencing); 10 mM Tris-HCl pH 7.5, 50 mM NaCl, 1 mM DTT, 4% glycerol, room temperature, 30 min; GST-TFs on glutathione beads, 16-mer random dsDNA library, 0.1% formaldehyde crosslink after washing; high values mean tight binding
One assay has as its target T1, FLI1 (Homo sapiens, UniProt Q01543 1-452).
T1 sequence: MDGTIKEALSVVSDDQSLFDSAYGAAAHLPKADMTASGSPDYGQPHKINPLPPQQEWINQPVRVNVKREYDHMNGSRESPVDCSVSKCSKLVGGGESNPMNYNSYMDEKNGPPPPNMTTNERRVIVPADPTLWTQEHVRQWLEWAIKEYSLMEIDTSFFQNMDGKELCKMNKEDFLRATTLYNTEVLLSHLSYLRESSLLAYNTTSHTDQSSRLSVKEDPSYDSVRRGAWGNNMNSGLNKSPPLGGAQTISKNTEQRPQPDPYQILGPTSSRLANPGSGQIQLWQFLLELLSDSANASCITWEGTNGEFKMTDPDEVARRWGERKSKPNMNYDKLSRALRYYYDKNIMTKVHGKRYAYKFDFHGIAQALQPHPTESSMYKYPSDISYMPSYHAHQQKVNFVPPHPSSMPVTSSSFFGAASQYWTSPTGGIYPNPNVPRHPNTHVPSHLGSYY
Particulars: protein: recombinant; tags: N-terminal GST; dsDNA, one strand shown. The procedure, abridged: (§1)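 The binding signal reported is, for every hexamer, its read frequency for a factor over its read frequency for the tag-only sample. Reads came from pools of yeast-expressed, GST-fused human transcription factors on glutathione beads, barcoded with DNA and mixed with that sample, which were incubated with 200 nmole of a random double-stranded 16-mer DNA library in Tris/NaCl/DTT/glycerol buffer at room temperature for 30 min. After washing, the pools were crosslinked with 0.1% formaldehyde, proximity-ligated with BsaI/T4 ligase for 1 h at 37 °C, PCR-amplified and sequenced on an Illumina NextSeq500.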

The next assay addresses T2, ELK1 (Homo sapiens, UniProt P19419 1-428).
T2 sequence: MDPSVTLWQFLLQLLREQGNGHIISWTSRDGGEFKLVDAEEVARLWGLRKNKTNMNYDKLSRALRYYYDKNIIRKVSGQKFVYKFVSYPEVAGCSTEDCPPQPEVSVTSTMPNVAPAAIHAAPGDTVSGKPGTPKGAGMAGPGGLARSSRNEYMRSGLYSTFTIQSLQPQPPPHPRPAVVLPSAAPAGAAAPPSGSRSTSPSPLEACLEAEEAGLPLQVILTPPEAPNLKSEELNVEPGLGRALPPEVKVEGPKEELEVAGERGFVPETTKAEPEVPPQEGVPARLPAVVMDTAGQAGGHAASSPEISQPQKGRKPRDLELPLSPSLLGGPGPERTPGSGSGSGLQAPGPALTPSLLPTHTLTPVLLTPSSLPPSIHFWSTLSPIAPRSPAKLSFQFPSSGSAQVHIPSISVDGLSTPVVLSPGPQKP
Particulars: protein: recombinant; tags: N-terminal GST; dsDNA, one strand shown. An outline of the steps:
as §1

The next assay concerns the target T3, GABPA (Homo sapiens, UniProt Q06546 1-454).
T3 sequence: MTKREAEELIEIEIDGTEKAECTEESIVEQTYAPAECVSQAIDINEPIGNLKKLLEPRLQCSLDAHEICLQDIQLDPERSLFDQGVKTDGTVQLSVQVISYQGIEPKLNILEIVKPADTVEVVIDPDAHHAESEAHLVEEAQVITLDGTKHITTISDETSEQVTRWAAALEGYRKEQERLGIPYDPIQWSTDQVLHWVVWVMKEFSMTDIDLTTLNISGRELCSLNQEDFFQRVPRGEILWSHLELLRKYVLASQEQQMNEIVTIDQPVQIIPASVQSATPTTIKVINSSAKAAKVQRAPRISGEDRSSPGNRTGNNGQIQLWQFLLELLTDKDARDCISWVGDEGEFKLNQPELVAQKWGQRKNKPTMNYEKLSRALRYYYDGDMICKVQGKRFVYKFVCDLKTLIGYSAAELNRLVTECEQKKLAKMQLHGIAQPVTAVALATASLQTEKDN
Particulars: protein: recombinant; tags: N-terminal GST; dsDNA, one strand shown. An outline of the steps:
as §1

The target in another assay is T4, ERG (Homo sapiens, UniProt P11308 1-479).
T4 sequence: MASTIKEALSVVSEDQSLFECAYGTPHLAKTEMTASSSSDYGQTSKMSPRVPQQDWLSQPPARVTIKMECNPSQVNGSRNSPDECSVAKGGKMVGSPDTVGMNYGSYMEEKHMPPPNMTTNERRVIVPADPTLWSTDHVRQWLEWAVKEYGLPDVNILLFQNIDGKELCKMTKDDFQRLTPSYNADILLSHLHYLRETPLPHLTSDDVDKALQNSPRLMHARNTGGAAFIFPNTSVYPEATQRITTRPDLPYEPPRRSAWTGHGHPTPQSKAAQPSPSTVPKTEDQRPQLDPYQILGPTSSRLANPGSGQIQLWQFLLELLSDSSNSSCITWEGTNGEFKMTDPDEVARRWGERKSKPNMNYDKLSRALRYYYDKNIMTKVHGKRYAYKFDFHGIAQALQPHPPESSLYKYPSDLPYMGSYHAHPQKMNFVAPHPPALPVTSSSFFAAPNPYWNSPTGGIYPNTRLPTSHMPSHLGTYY
As to conditions: protein: recombinant; tags: N-terminal GST; dsDNA, one strand shown. An outline of the steps: as §1

The target in another assay is ELF1 (Homo sapiens, UniProt P32519 1-619). Particulars: protein: recombinant; tags: N-terminal GST; dsDNA, one strand shown. The procedure, abridged: as §1
ELF1, sequence (P32519 whole entry): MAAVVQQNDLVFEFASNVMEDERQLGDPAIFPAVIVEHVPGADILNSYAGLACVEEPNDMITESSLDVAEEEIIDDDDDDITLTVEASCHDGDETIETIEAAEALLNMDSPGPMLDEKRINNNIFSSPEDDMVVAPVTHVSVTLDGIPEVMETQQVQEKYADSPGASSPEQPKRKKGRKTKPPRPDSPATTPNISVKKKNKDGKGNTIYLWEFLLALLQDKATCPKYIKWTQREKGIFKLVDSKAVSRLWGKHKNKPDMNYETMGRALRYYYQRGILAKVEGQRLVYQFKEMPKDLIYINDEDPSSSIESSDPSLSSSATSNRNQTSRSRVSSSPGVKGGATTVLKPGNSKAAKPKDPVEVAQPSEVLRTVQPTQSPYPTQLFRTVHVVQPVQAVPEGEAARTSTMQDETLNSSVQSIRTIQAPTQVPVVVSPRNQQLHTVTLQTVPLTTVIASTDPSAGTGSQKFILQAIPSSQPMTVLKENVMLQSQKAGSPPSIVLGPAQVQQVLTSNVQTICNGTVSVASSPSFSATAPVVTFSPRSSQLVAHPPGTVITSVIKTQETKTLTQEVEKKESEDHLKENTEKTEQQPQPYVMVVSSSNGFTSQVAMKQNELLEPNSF
The target of the next assay is T5, EHF (Homo sapiens, UniProt Q9NZC4 1-300).
T5 sequence: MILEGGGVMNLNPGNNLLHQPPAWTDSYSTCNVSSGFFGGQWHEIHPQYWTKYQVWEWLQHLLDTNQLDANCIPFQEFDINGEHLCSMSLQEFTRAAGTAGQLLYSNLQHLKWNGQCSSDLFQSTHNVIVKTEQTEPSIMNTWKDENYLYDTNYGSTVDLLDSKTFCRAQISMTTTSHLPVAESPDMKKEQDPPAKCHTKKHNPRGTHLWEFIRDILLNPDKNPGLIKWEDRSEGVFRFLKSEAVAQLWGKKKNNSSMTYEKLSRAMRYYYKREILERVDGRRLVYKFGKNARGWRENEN
Particulars: protein: recombinant; tags: N-terminal GST; dsDNA, one strand shown. The procedure, abridged: as §1

In a further assay the target is SPI1 (Homo sapiens, UniProt P17947 1-270). As to conditions: protein: recombinant; tags: N-terminal GST; dsDNA, one strand shown. The procedure, abridged: as §1
A further assay addresses SPIB (Homo sapiens, UniProt Q01892 1-262). As to conditions: protein: recombinant; tags: N-terminal GST; dsDNA, one strand shown. The procedure, abridged:
as §1

The target of another assay is T6, ELK3 (Homo sapiens, UniProt P41970 1-407).
T6 sequence: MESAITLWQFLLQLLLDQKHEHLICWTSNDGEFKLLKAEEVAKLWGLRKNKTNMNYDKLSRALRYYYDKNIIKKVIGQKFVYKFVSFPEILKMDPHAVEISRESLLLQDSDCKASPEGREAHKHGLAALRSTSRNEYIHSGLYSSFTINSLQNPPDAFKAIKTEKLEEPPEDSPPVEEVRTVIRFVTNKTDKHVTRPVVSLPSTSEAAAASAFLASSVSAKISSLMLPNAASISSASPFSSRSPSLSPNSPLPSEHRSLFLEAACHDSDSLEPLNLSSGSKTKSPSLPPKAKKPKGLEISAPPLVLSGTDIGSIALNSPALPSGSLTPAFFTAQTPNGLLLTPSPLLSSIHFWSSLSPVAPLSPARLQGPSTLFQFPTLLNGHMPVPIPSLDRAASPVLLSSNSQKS
Particulars: protein: recombinant; tags: N-terminal GST; dsDNA, one strand shown. The procedure, abridged:
as §1

For another assay, the target named is T7, FEV (Homo sapiens, UniProt Q99581 1-238).
T7 sequence: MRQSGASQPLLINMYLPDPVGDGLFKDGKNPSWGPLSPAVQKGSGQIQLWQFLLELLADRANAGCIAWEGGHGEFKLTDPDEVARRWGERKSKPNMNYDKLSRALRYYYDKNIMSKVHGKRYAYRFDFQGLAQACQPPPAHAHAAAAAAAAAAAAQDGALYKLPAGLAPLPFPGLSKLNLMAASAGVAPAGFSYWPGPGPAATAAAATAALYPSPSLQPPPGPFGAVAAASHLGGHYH
As to conditions: protein: recombinant; tags: N-terminal GST; dsDNA, one strand shown. The procedure, abridged:
as §1

A further assay has as its target ETV5 (Homo sapiens, UniProt P41161 1-510). As to conditions: protein: recombinant; tags: N-terminal GST; dsDNA, one strand shown. The procedure, abridged:
as §1

A further assay concerns the target HSF1 (Homo sapiens, UniProt Q00613 1-529). As to conditions: protein: recombinant; tags: N-terminal GST; chain copies: 3; dsDNA, one strand shown. The procedure, abridged:
as §1

The target of another assay is T8, SPIC (Homo sapiens, UniProt Q8N5J4 1-248).
T8 sequence: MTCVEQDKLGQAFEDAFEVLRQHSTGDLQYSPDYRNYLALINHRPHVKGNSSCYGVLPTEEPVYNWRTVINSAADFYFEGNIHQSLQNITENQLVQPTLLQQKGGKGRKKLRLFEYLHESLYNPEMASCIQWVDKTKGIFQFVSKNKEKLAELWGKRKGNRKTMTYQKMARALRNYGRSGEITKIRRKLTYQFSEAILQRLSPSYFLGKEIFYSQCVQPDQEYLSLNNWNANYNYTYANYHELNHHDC
As to conditions: protein: recombinant; tags: N-terminal GST; dsDNA, one strand shown. The procedure, abridged: as §1

The target of another assay is ELF4 (Homo sapiens, UniProt Q99607 1-663). As to conditions: protein: recombinant; tags: N-terminal GST; dsDNA, one strand shown. The procedure, abridged:
as §1

A further assay has as its target T9, ELK4 (Homo sapiens, UniProt P28324-2 1-405).
T9 sequence: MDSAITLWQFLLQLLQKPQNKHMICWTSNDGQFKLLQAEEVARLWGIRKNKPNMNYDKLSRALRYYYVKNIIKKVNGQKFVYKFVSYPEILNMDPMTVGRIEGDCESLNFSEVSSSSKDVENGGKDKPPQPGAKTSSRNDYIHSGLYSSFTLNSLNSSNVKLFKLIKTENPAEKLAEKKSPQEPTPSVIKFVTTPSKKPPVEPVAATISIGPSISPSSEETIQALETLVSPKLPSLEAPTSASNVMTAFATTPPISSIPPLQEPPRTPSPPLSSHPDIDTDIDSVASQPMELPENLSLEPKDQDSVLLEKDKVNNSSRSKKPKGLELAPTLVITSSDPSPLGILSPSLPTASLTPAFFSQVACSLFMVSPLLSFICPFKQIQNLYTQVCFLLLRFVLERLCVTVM
As to conditions: protein: recombinant; tags: N-terminal GST; dsDNA, one strand shown. The procedure, abridged:
as §1

Another assay addresses T10, ETV2 (Homo sapiens, UniProt O00321 1-342).
T10 sequence: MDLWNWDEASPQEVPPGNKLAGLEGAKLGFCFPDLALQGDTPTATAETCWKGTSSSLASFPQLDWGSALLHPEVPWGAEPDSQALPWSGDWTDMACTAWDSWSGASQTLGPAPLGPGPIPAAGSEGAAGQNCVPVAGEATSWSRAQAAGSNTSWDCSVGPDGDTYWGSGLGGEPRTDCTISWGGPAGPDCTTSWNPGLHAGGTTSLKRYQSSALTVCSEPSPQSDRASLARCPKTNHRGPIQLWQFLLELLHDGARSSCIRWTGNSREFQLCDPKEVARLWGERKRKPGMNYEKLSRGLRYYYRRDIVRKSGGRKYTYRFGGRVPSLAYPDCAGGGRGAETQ
Particulars: protein: recombinant; tags: N-terminal GST; dsDNA, one strand shown. The procedure, abridged:
as §1

A further assay deals with T11, ELF3 (Homo sapiens, UniProt P78545 1-371).
T11 sequence: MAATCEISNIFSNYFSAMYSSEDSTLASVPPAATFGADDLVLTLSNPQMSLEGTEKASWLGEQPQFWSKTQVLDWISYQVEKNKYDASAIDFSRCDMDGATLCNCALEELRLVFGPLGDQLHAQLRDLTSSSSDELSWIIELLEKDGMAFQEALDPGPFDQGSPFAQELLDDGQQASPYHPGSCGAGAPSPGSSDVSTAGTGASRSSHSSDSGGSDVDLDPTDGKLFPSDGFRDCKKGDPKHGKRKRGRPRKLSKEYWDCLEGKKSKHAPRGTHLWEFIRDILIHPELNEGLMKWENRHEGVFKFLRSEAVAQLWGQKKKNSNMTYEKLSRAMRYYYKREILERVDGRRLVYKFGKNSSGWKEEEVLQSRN
Particulars: protein: recombinant; tags: N-terminal GST; dsDNA, one strand shown. The procedure, abridged:
as §1

A further assay concerns the target CRX (Homo sapiens, UniProt O43186 1-299). As to conditions: protein: recombinant; tags: N-terminal GST; dsDNA, one strand shown. An outline of the steps: as §1
For the next assay, the target named is ETV1 (Homo sapiens, UniProt P50549 1-477). Particulars: protein: recombinant; tags: N-terminal GST; dsDNA, one strand shown. The procedure, abridged:
as §1

ETV5, sequence (P41161 whole entry): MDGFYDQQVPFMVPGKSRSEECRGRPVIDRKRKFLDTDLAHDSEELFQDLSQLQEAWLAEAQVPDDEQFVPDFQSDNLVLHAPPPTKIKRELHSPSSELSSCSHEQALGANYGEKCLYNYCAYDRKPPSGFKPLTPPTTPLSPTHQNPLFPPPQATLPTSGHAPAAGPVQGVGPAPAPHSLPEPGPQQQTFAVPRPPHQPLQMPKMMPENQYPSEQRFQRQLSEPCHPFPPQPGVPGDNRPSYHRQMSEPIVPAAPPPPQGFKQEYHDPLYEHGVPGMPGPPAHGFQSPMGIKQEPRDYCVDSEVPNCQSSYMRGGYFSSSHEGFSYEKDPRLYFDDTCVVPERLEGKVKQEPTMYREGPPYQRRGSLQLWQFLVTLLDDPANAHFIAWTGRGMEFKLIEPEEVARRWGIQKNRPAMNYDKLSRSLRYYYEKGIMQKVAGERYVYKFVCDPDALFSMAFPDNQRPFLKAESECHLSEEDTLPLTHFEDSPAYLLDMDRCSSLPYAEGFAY
ETV1, sequence (P50549 whole entry): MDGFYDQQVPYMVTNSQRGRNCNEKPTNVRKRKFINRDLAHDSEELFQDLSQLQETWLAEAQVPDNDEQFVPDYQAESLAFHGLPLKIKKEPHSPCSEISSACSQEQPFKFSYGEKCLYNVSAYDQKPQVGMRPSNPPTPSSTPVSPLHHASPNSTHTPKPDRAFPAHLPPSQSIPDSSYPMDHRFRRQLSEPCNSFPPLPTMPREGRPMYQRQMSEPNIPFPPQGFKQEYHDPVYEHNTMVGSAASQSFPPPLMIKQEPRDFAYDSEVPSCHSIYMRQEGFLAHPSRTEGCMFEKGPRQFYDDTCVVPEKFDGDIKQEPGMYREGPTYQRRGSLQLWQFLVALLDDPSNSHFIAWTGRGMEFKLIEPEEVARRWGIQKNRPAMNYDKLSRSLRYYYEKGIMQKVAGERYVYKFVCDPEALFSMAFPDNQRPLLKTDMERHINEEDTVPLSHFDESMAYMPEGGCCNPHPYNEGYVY
ELF4, sequence (Q99607 whole entry): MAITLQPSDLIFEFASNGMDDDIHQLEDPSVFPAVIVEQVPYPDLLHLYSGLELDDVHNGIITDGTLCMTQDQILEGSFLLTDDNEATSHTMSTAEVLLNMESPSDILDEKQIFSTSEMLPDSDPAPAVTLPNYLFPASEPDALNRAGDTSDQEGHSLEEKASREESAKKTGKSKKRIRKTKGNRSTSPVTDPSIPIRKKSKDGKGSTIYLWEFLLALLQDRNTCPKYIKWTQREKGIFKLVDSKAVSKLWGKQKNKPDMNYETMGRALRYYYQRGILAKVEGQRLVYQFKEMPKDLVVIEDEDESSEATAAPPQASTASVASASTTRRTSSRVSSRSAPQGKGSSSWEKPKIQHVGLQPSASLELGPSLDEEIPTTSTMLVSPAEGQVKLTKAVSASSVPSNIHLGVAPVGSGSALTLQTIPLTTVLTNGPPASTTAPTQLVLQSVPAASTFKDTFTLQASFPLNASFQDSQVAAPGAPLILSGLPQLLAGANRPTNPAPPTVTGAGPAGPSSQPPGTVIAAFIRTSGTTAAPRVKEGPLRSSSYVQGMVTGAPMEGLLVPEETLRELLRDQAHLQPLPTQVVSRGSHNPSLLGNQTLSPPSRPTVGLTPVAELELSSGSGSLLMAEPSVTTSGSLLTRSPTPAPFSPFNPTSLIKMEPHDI
SPIB, sequence (Q01892 whole entry): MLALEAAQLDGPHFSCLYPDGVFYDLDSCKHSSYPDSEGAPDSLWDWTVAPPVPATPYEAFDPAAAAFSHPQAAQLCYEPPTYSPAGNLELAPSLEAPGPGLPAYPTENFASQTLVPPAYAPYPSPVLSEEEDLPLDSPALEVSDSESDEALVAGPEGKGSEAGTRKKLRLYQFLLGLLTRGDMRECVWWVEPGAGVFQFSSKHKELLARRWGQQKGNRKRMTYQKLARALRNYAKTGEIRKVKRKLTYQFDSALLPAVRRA
CRX, sequence (O43186 whole entry): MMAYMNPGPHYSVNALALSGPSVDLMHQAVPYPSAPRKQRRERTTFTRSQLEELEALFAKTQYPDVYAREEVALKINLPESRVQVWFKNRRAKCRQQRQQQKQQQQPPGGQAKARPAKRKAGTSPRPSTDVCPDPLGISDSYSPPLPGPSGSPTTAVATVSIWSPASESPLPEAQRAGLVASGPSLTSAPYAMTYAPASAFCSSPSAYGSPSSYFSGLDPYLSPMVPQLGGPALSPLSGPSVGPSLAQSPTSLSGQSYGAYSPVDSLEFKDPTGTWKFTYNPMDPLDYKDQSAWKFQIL
HSF1, sequence (Q00613 whole entry): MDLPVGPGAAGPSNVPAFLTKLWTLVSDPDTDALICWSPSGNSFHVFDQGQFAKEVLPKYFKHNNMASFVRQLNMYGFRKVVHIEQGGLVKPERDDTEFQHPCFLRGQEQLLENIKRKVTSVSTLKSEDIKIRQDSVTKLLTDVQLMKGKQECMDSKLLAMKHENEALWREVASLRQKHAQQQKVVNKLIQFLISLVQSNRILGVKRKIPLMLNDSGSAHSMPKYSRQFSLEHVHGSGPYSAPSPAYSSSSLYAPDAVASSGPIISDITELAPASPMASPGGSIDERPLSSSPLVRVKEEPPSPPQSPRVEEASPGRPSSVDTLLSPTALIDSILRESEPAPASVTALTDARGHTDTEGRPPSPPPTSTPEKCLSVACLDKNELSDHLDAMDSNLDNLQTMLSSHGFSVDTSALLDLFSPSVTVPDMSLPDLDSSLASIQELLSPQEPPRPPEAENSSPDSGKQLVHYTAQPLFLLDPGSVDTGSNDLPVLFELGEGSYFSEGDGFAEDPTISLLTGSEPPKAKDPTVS

As to GAAATT, the binding signal was 1.23 fold enrichment (6-mer frequency, TF over GST control) with FLI1; 1.15 fold enrichment (6-mer frequency, TF over GST control) with ELK1; 1.29 fold enrichment (6-mer frequency, TF over GST control) in the assay with GABPA; 1.32 fold enrichment (6-mer frequency, TF over GST control) in the assay with ERG; 1.23 fold enrichment (6-mer frequency, TF over GST control) with ELF1; 1.36 fold enrichment (6-mer frequency, TF over GST control) with EHF. Also, the binding signal with SPI1 is 1.23 fold enrichment (6-mer frequency, TF over GST control); in the assay with SPIB, 1.3 fold enrichment (6-mer frequency, TF over GST control); in the assay with ELK3, 1.28 fold enrichment (6-mer frequency, TF over GST control); with FEV, 1.25 fold enrichment (6-mer frequency, TF over GST control); with ETV5 it was 1.36 fold enrichment (6-mer frequency, TF over GST control); in the assay with HSF1 it was 1.48 fold enrichment (6-mer frequency, TF over GST control). The binding signal in the assay with SPIC is 1.2 fold enrichment (6-mer frequency, TF over GST control); with ELF4, 1.27 fold enrichment (6-mer frequency, TF over GST control); with ELK4, 1.17 fold enrichment (6-mer frequency, TF over GST control); with ETV2, 1.23 fold enrichment (6-mer frequency, TF over GST control); with ELF3 it was 1.44 fold enrichment (6-mer frequency, TF over GST control); in the assay with CRX, 1.08 fold enrichment (6-mer frequency, TF over GST control). For the same sequence, in the assay with ETV1, the binding signal was 1.28 fold enrichment (6-mer frequency, TF over GST control).
